Screening data as filed in PubChem.
ALOX15 inhib: 15-hLO (ALOX15) enzyme inhibition; Potency, µM (top dose mostly 57.1 µM), without a hit: top-dose activity change, negative = inhibition, hits mostly inhibitors; P16050; 1.4% of 74,000 active; purified 15hLO-1, xylenol orange hydroperoxide absorbance; note: nearly all actives have a fitted effect of over 55% in size
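Purified human 15hLO-1 (40 nM) in 25 mM Hepes pH 7.5, 0.01% Triton X-100, preincubated 15 min RT with compound, then 50 uM arachidonic acid for 6 min. Hydroperoxide read by ferrous/xylenol orange, 30 min; 573/405 nm absorbance ratio gave progress.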
HADH2 inhib: blocks human hydroxyacyl-CoA dehydrogenase type II. recombinant HADH2, NADH fluorescence, beta-hydroxybutyryl-CoA. AID 886. Potency, µM (series often up to 57.1 µM), without a hit: at the highest dose activity change, negative = inhibition, usual class: inhibitors. 3.4% of 73,000 active. Q99714; note: nearly all actives have a fitted effect of over 60% in size
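20 nM HADH2 + cpd, 15 min RT; add 1 mM NAD+/90 uM beta-hydroxybutyryl-CoA; kinetic fluorescence 360/450 nm, 4 min. Tris-HCl pH 9.0, 0.01% Tween-20.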
Bst PK mod: pyruvate kinase (B. stearothermophilus) modulation; purified pyruvate kinase, luminescence ATP production; ribose 5-phosphate activator present at AC10; Potency, µM; 1.2% of 51,000 active; AID 361; in the data active = potency below about 11 µM; inconclusive = mostly about 12 µM to 25 µM;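 the screen sought inhibitors and activators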;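 note: scaled between full activation by ribose 5 phosphate and full inhibition by luteolin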
ERK AVP inh: inhibitors of vasopressin-stimulated ERK signaling pathway; HEK293-V1b, vasopressin-stimulated pERK AlphaScreen; Potency, µM (titrated, usually from 57.5 µM), without a hit: at the top dose activity, negative = inhibition, most hits filed as inhibitors; 0.99% of 72,000 active; note: nearly all actives have a fitted effect of over 55% in size
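Overnight-seeded V1b-HEK293 cells in 1% FBS got compound, then vasopressin (25 nM final, 5 min, 37C), then lysis buffer. AlphaScreen detection of phospho-ERK; activity normalized to basal and full-stimulation controls.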
HSD17B inhib: inhibitors of human HSD17B10 dehydrogenase; Q99714; recombinant HSD17B10, NADH fluorescence kinetic; Potency, µM (top dose mostly 57.1 µM), inactives show top-dose activity change, negative = inhibition, most hits filed as inhibitors; 7.6% of 75,000 active; AID 893;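 note: the protocol describes HADH2 (HSD17B10) and not the HSD17B4 of the title; nearly all actives have a fitted effect of over 70% in size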
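Enzyme plus compound, 15 min room temperature; substrate mix added (NAD+ 1 mM, beta-hydroxybutyryl-CoA 90 uM final); plates read kinetically for NADH fluorescence. HADH2 was His-tagged, E. coli-derived, 20 nM.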
Luciferase inh: firefly luciferase inhibition; P08659; purified firefly luciferase, luminescence, 8 min; Potency, µM (series often up to 57.1 µM), for the others: at the highest dose activity change, negative = inhibition, most hits filed as inhibitors; 2.2% of 72,000 active; note: nearly all actives have a fitted effect of over 40% in size
Target sequence (P08659 whole entry, looked up): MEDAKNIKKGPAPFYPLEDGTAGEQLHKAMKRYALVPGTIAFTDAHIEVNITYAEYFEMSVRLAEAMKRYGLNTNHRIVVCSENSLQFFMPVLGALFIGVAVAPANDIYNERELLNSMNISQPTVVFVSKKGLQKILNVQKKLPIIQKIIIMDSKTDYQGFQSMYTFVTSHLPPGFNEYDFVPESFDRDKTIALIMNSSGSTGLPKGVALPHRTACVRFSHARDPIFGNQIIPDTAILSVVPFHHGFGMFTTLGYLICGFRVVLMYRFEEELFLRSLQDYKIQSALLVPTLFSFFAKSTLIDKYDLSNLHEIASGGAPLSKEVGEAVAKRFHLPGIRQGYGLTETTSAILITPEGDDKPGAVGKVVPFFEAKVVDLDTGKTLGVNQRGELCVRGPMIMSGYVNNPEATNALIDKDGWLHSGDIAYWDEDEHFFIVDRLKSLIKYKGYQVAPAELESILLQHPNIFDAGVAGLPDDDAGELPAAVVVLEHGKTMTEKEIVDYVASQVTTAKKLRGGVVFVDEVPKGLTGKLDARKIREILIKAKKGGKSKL
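Titration-based qHTS; buffer 50 mM imidazole pH 7.2, 50 mM KCl, 7 mM MgCl2, 10 uM ATP, 0.01% Tween 20, 0.05% BSA; luciferase/luciferin detector mix added after compound; 8 min, ambient; luminescence.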
* marks the source's active call; other numbers are inactive results; i = inactive; ? = inconclusive; · = not tested or not shown; [ ] = dose if it differs, or a comment. An excerpt weighted towards active compounds, which were near 11% of everything screened. Unless noted, calls come from the whole dose curve; as a rule, active = well fitted curve in the direction sought with a large enough effect; inconclusive = small, poorly fitted or top-dose-only effect, or another doubt; inactive = no such curve, though single readings can be large; an effect the other way counts as inactive or inconclusive. Unless noted, % is set by controls: 0 for no effect and ±100 for the full control effect; potency is the fitted concentration of half-maximal effect.

SMILES	ALOX15 inhib	HADH2 inhib	Bst PK mod	ERK AVP inh	HSD17B inhib	Luciferase inh
O=C(OC1CCOC1=O)c1ccc2ccccc2n1 (stereo not given)	3%	-4%	>57	3%	-5%	-2%
Cc1cc(O)c(-c2cc(C(=O)Nc3ccc(S(=O)(=O)N4CCOCC4)cc3)[nH]n2)cc1C	?	26%	>57	25µM*	4%	-6%
Nn1nnc2ccccc21	4%	8%	·	19%	-8%	-1%
O[C@@H]1CC[C@H]2Cc3ccccc3N=C21	·	4%	·	·	·	2%[11.4 µM]
O=c1c(-c2nc3ccccc3o2)c2oc3ccccc3n2c2ccccc12	15%	44%	5.4*	-6%	4µM*	-4%
O=C(c1ccco1)N1CCC2(CC1)CCN(c1ccccc1)CC2	-6%	7%	·	-6%	1%	0%[11.4 µM]
NCCCCCCNS(=O)(=O)c1ccc2c(Cl)cccc2c1	3%[25.6 µM]	9%	·	23%	-2%	5%
CS(=O)(=O)Nc1ccccc1C(=O)O	-5%	-14%	·	·	32µM*	·
CC(=O)N1CCC2(CC1)CN(c1cccc(-c3ccccc3)c1)C2	-16%	-7%	·	-26%	32µM*	-14%[11.4 µM]
c1ccc(-c2cccc(N3CCC4(CCNCC4)CC3)c2)cc1	-20%	-2%	·	-19%	?	-1%[11.4 µM]
O=C(c1ccccc1)n1c(=S)nc2ccccn21	·	·	2.2*	·	·	1.3µM*
COc1cc2c(cc1O)CC[C@@H]1[C@@H]2CC[C@@]2(C)[C@H](O)CC[C@H]12	-4%	?	·	3%	166%	-6%
CCOc1ccc(C(=O)Nc2nnn(CC)n2)cc1	7%	3%	·	-10%	2%	25µM*
Nc1ccc(N=Nc2c(S(=O)(=O)O)cc3ccccc3c2S(=O)(=O)O)cc1	8%[11.4 µM]	14%[11.4 µM]	·	2%[11.5 µM]	-2%[11.4 µM]	2%[11.4 µM]
COc1ccc(CCNC(=O)CC2Nc3cc(C)c(C)cc3NC2=O)cc1OC (stereo not given)	?	11%	>57	-19%	?	1%
O=C(CN1CCOCC1)Nc1ccc(-c2nc3ccccc3[nH]2)cc1	3%	-15%	i	21%	25µM*	16µM*
CCOC(=O)c1ccc(NC(=O)COc2ccc(-n3cnnn3)cc2)cc1	-13%	10%	>57	8%	-9%	-4%
O=C(CCc1nc(-c2ccccc2F)no1)NC1CCCCCC1	-2%	6%	>57	16%	4%	0%
c1ccc(CSc2nnc3c(n2)OC(c2ccco2)Nc2ccccc2-3)cc1 (stereo not given)	-10%[11.4 µM]	-12%[11.4 µM]	·	?	-15%	-12%
CC(=O)c1ccc2c(c1)Nc1ccccc1S2	?	6%	>57	22%	-9%	-3%
Cc1cc2n(n1)C(c1ccccc1)Nc1ccccc1-2 (stereo not given)	0%	?	·	1%	25µM*	5%
Clc1cc(Cl)c(Cl)cc1Cl	4%	1%	·	4%	1%	·
O=C(c1ccccc1)c1cc2ccccc2o1	-23%	-13%	·	38%	-19%	-24%
Cc1cccc(-c2cc3nc(C)cc(NCCCN(C)C)n3n2)c1	-1%	-13%	·	-5%	32µM*	-1%
O=c1/c(=C\c2ccc3c(c2)OCO3)sc2n1CCCN=2	?	8%	?	10µM*	297%	13µM*
SMILES	ALOX15 inhib	HADH2 inhib	Bst PK mod	ERK AVP inh	HSD17B inhib	Luciferase inh
CN1CCN(c2ncc3ncc(=O)n(C[C@H]4CCCO4)c3n2)CC1	9%	40%	·	-8%	32µM*	-2%[11.4 µM]
Nc1c(S(=O)(=O)c2ccccc2)c2nc3ccccc3nc2n1Cc1ccco1	?	25µM*	·	·	32µM*	·
O=c1c2c3nc4ccccc4nc3n(CC3CCCO3)c2ncn1CCc1ccccc1 (stereo not given)	6%	-18%	>57	-19%	6.3µM*	4%
CS(=O)(=O)Nc1cccc(-c2ccc3ncnc(N4CCOCC4)c3c2)c1	20%	8%	·	?	3%	2%[2.29 µM]
c1ccc2c(Oc3ccc4c(c3)OCO4)nncc2c1	-4%	4%	i	6%	5%	16µM*
CCOc1nc(-c2ccc(C)cc2)ccc1-c1noc(COC)n1	1%	?	·	21%	32µM*	-3%
O=C(Nc1ccccc1)N1CCn2c1nc1ccccc12	-3%	13%	9.7*	?	-3%	-9%
CCc1cc2cc3c(cc2nc1SCC(=O)N1CCN(C(=O)c2ccco2)CC1)OCO3	?	-12%	>57	3%	32µM*	-1%
C/C(CCC(=O)OC[C@@H]1O[C@H](C#Cc2ccccc2)C=C[C@@H]1Oc1ccc(C)cc1)=N/O[C@@H](C)c1cn([C@H](CO)Cc2ccccc2)nn1	-1%[11.4 µM]	5%[11.4 µM]	·	6%[11.5 µM]	-1%[11.4 µM]	1%[11.4 µM]
Cc1ccc(C(=O)Oc2ccc3c(c2)ncn3C)cc1	0%	5%	?	-22%	1%	16µM*
CC(=O)COc1ccc2c3c(c(=O)oc2c1)CCCC3	-12%	269%	·	-26%	25µM*	-7%
COC(=O)[C@@H]1CC[C@H](C)[C@@H](c2ccc(C)cc2)N1C(=O)c1ccc(/C=N\O[C@@H](C)c2cn([C@H]3COC[C@H]3O)nn2)cc1	-11%[11.4 µM]	9%[11.4 µM]	·	30%[11.5 µM]	0%[11.4 µM]	-1%[11.4 µM]
CCc1cc(C=NC2CCCCC2)c(O)s1	13µM*	?	>57	?	-24%	-9%
Cc1nnc2sc(-c3cccc(NC(=O)c4cccnc4)c3)nn12	-12%	16µM*	·	?	20µM*	?
COc1cccc(-c2cc(C(=O)Nc3cnn(Cc4ccccc4C)c3)no2)c1	-21%	64%	>57	-16%	272%	-7%
COc1ccc(Cl)cc1NC(=O)c1cnc2n(c1=O)CCS2	-6%	-22%	·	·	10µM*	-2%
CN1CCN([C@@H](c2ccccc2)c2ccc(Cl)cc2)CC1	-4%[25.6 µM]	1%[25.6 µM]	·	-3%[25.7 µM]	3%[25.6 µM]	6%[25.5 µM]
COc1nc(-c2ccccc2)ccc1-c1noc(-c2ccccc2)n1	-5%	2%	·	-9%	-4%	?
CCCCc1nc2n[nH]c(N)c2c2c1CCC2	13%	14%	·	16µM*	1%	-1%
